In ChEMBL document CHEMBL3988442, “University of Dundee, Small-Polar-MMV Screening Library” (2021):
About 13,000 (27%) of roughly 48,000 compounds showed an effect of 50% or more. The list shows a part of the results.

The molecules below were run on Wolbachia pipientis (assay: Anti-Wolbachia Cell-Based Screen). Details: 5 µM.
Format: functional
Set-up: scale not given: in the data most compounds retested in dose-response had high values

| Structure (SMILES) | Percent Effect |
| --- | --- |
| O=C(O)c1cc(-c2cccs2)nc2c(Br)cnn12 | 100.3% |
| CC1(C)CN(C(=O)NCCc2ccn(-c3ccccc3)n2)CCO1 | -7.348% |
| Clc1ccc(-c2cnc(CNC3CCc4ncnn4C3)o2)cc1 (stereo not drawn) | -3.633% |
| Cc1ccc(C)c(-c2[nH]c3ccccc3c2C(=O)O)c1 | 107.7% |
| Cc1nc(CCNC(=O)NCC(O)c2cccc(Cl)c2)cs1 (stereo not drawn) | 5.885% |
| CC(C1CC1)N(C(=O)CNc1ccc(C#N)cc1)C1CC1 (stereo not drawn) | -11.75% |
| COCCN1CCN(CC(=O)N(C)Cc2ccc(C)o2)CC1C (stereo not drawn) | 6.475% |
| Cn1cc(S(=O)(=O)NCCc2nnc3ccccn23)cn1 | -3.582% |
| Cc1cc(N2CCC(NC(=O)CCc3cnn(C)c3)CC2)nc(C)n1 | -6.539% |
| Cc1ccc(F)c2c1CCCN2C(=O)c1cn(CC(=O)N(C)C)nn1 | 122.6% |
| NC(=O)N1CCCN(C2CCc3ccc(F)cc32)CC1 (stereo not drawn) | -19.72% |
| Cc1ccc(S(=O)(=O)NC2CC2)cc1C | 3.676% |
| O=C1CCSCC(C(=O)N2CCCC2)N1 (stereo not drawn) | -10.11% |
| O=C(Nc1ccc(-c2csnn2)cc1)N1CCCC1 | -14.17% |
| CN(C)CC(=O)N1CCc2ncnc(-c3cncnc3)c2CC1.O=C(O)C(F)(F)F | 2.289% |
| N#Cc1ccc(C(=O)N2CC(c3nc(-c4ncccn4)no3)C2)cc1 | 10.08% |
| CC1CCN(C(=O)Cc2ccc(S(=O)(=O)C(F)F)cc2)CC1 | 3.078% |
| Cc1cccc(-c2noc(CN3CC(n4cc(C)cn4)C3)n2)c1 | 6.599% |
| Cc1nc(C2CCCN(C(=O)c3ccncc3)C2)c2sccn12 (stereo not drawn) | 112% |
| Cc1c(C(=O)N2CC(=O)N(C)C2)nnn1-c1cccc2cccnc12 | -0.5272% |
| O=S(=O)(C1CC1)N1CCOC2(CCCN(c3ccccc3)C2)C1 (stereo not drawn) | -6.387% |
| CC(C)C(C(=O)N1CCCN(Cc2nccn2C)CC1)N1CCCC1 (stereo not drawn) | 74.16% |
| Cc1ccc2c(c1)CCCN2C(=O)c1cncc(Br)c1 | 3.118% |
| COC(=O)c1ccc(CNCc2cn(C)nc2C)cc1 | 100.4% |
| CCc1ncc(C(=O)NCCNc2ncnc3sccc23)s1 | -14.73% |
| COc1cccc2c1OCCCN(c1nc3c(c(=O)[nH]1)CCNCC3)C2 | -4.298% |

| Structure (SMILES) | Percent Effect |
| --- | --- |
| COc1cc(F)c(C(=O)N2C[C@@H](CN(C)CCO)[C@@H](CO)C2)c(F)c1 | -8.552% |
| COC(=O)c1ccoc1CN(C)Cc1ccccc1 | 118.1% |
| COc1cccc(CN2CCC3(CC2)CCN(c2ncc(C)cn2)C3)c1.O=C(O)C(F)(F)F | -9.924% |
| CC(=O)N1CCC2(CCN(CC3CCCCC3)C2)CC1 | -14.93% |
| Cn1ccnc1C(=O)NCCS(=O)(=O)c1ccc(C(C)(C)C)cc1 | 15.11% |
| CC(C)c1nnc(N2C[C@@H]3CC[C@H](C2)N(Cc2ccccc2)C3)s1 | 104.2% |
| Clc1cc(CN2CCCC(Cn3cncn3)C2)c2ncccc2c1 (stereo not drawn) | -5.34% |
| CCCn1cc(-c2cc(C(=O)N(C)C)c3cccc(C)c3n2)cn1 | 108.4% |
| CS(=O)(=O)NC1CCN(C(=O)NCc2cc[nH]n2)CC1 | 108.2% |
| Cc1ccc(C)c(CN(C)Cc2nnc3ccccn23)c1 | -4.756% |
| Cl.Cn1cc(C(=O)NCc2cncc3c2CCN(S(C)(=O)=O)C3)cn1 | 98.76% |
| COc1ccc(F)cc1CN1CCCC(c2cc(C(N)=O)[nH]n2)C1 (stereo not drawn) | -1.722% |
| Cc1cc(N2CCC(O)(C(=O)O)CC2)nc2ccccc12 | -10.2% |
| CCOc1ccc(CC(=O)Nc2cnccc2SCCCO)cc1 | 9.652% |
| N#Cc1cn(C2CC2)c(=O)n(Cc2noc(-c3ccsc3)n2)c1=O | -8.2% |
| CC(C)CC(C#N)NC(=O)c1ccc(Oc2cccnc2)cc1 (stereo not drawn) | 0.407% |
| CCc1nnc(CN2CCCC2Cn2cc(C)cn2)o1 (stereo not drawn) | 107.1% |
| CC(=O)N1CCn2c(-c3cccc(F)c3)cnc2C12CCNCC2.O=C(O)C(F)(F)F | 7.148% |
| O=C(NCCNc1ncccn1)c1ccc(Cl)s1 | 24.49% |
| CCO[C@H]1COC[C@@H]1NC(=O)c1c[nH]nc1C1CCCCC1 | -0.7852% |
| Cc1ccc(C)c(CC(=O)Nc2cnccc2SCCCO)c1 | 3.451% |
| Cc1cc(-c2nn(C)c(Cl)c2CN2CCOCC(O)C2)no1 (stereo not drawn) | 7.686% |
| CCN1CCN(C2CCN(Cc3nnc(C(C)(C)C)o3)CC2)C1=O | -3.577% |
| OCC1CCCCN1CCn1ccnc1-c1ccc2c(c1)OCCO2 (stereo not drawn) | 3.348% |
| Cc1ccsc1CNC(=O)c1ccc(N2CCNC2=O)cc1 | 1.647% |
| CNC(=O)c1ccc(C2CN(C(=O)c3scnc3C)CCO2)nc1 (stereo not drawn) | 111.8% |

| Structure (SMILES) | Percent Effect |
| --- | --- |
| COCC(NC(=O)c1ccc[nH]1)c1cccc(C(F)(F)F)c1 (stereo not drawn) | -9.811% |
| Cc1nc(C(=O)N2CCCCC2c2ccc(CN(C)C)cc2)c(C)o1 (stereo not drawn) | -1.477% |
| CNC(=O)c1cc2c(nc1NC(C)C)CCN(C(=O)NC(C)C)CC2 | -1.585% |
| COc1cc(CN2CCN(CC3CC3)[C@@H]3CS(=O)(=O)C[C@@H]32)cc(OC)c1 | -1.299% |
| O=C(c1cn(-c2cc(N3CCSCC3)ncn2)cn1)N1CCSCC1 | 23.31% |
| CCn1c(C(=O)N2CCN(CC[S+](C)[O-])CC2)cc2ccccc21 (stereo not drawn) | 101.9% |
| O=C(O)C(F)(F)F.O=C(c1ccoc1)N1CCC2(CC1)COC(COc1ccccn1)C2 (stereo not drawn) | 19.26% |
| Cn1ncc2c1CCCC2NCc1ccc(Cl)s1 (stereo not drawn) | -1.294% |
| CC(C)c1nc(CSc2nnc(Cn3cncn3)o2)cs1 | -8.133% |
| CC(C)NC(=O)N1CCN(C(=O)N(C)C)CC2(CC(=O)N(C)C2)C1 (stereo not drawn) | 11.38% |
| O=C(CN1CCOC(Cn2cccn2)C1)NC1CCN(C2CC2)CC1 (stereo not drawn) | -5.348% |
| CN1CCCCC[C@@H]2[C@@H]1[C@H](c1ccccc1)CN2C(=O)c1cccnc1 | 98.96% |
| Cl.Cl.Cn1cnc2c(N3CCOCC3)nc(C3CCNCC3)cc21 | -9.589% |
| CC1c2ncc(CNC(=O)C3CC3)n2CCN1Cc1cccnc1.O=C(O)C(F)(F)F.O=C(O)C(F)(F)F (stereo not drawn) | 100.5% |
| Cc1ncc(CC(=O)N2CCC(N3C[C@@H](C)O[C@@H](C)C3)CC2)c(=O)[nH]1 | -13.09% |
| N#Cc1cccc(N2CCCC3(C2)CN(c2ncc(F)cn2)CCO3)n1.O=C(O)C(F)(F)F (stereo not drawn) | -18.06% |
| O=C(NCc1ccco1)[C@H]1C[C@H]2OCC[C@H]2N(C(=O)c2ccncc2)C1.O=C(O)C(F)(F)F | -2.028% |
| CC(C)N1CCCC2(CCN(Cc3noc(C4CCCC4)n3)C2)C1=O (stereo not drawn) | 17.18% |
| CCCNC(=O)c1ccc2c(OC)n(C)nc2c1 | -11.42% |
| CCN1CCN(S(=O)(=O)c2cc(Cl)c(Cl)cc2C)CC1 | 4.693% |
| COc1ccccc1OCc1cc(C(=O)N2CCN[C@H](C)C2)n[nH]1 | 8.163% |
| CC(C)C(C(=O)NC1CCOCC1)n1cnc2cc(F)c(F)cc21 (stereo not drawn) | 3.744% |
| CN(CCc1ccccc1)Cc1nc(Cc2cccc(F)c2)no1 | -15.79% |
| CCC(=O)N1CCN(C(=O)CCn2cccn2)CC1 | 5.19% |
| Cc1cccc(C2CCCN(C(=O)CN3CCCC3=O)C2)c1 (stereo not drawn) | -1.59% |
| CCn1nc2c(cc1=O)CN(CC(=O)Nc1nnc(C)s1)CC2 | 120.7% |

| Structure (SMILES) | Percent Effect |
| --- | --- |
| Cc1cccc2[nH]c(C3CCN(C(=O)c4ccc[nH]4)CC3)nc12 | -3.208% |
| CCC(=O)Nc1cccc(OCC(=O)N2C[C@H]3CC[C@H]2C3)c1 | 93.75% |
| O=C(NCc1cn2cccnc2n1)C1CC(=O)N(Cc2ccccn2)C1 (stereo not drawn) | -14.07% |
| COCCCC1CCCCN1S(=O)(=O)c1cccc(C#N)c1 (stereo not drawn) | 99.73% |
| CN(C)CC(=O)N1CCC2(CC1)COCCN(Cc1ccncc1)C2 | -9.31% |
| CN(C)C(CNc1c(NCc2ccco2)c(=O)c1=O)c1ccccc1 (stereo not drawn) | 131.6% |
| COc1ccc(OC)c(C(=O)N(C)Cc2ncc(C)c(OC)c2C)c1 | -4.561% |
| Cc1nc(CN2CC[C@@H]3[C@@H](CCC(=O)N3CCc3c[nH]cn3)C2)co1 | -20.08% |
| Cc1ccc(C(=O)N(C)Cc2csc(C)n2)c(=O)[nH]1 | 127.5% |
| COCCc1noc(Cn2ccc3ccccc3c2=O)n1 | -26.03% |
| COc1ccc(-c2n[nH]cc2CN(C)Cc2nccn2C)c(F)c1 | -1.077% |
| CCC(Nc1ccc(Oc2ccccc2OC)cc1)C(N)=O (stereo not drawn) | 11.69% |
| CC(NC(=O)CCc1cccs1)c1nnc2n1CCC2 (stereo not drawn) | -2.805% |
| Cc1cc(=O)n(CCNS(=O)(=O)c2ccc(F)c(Cl)c2)cn1 | 79.22% |
| Nc1nc(CNc2ncnc3c2CCN(Cc2ccoc2)CC3)cs1 | -10.72% |
| CN(Cc1cccc(F)c1)C(=O)CN1CCCCC1Cn1cncn1 (stereo not drawn) | -4.656% |
| Cc1cccc(COc2ccc(C(C)NS(N)(=O)=O)cc2)c1 (stereo not drawn) | 134.5% |
| Cc1cc(C(=O)N2CCN(c3ccncc3Cl)CC2)n(C)n1 | 77.84% |
| O=C(C[C@H]1[C@H]2CN(Cc3ccc(F)cc3)C[C@@H]12)N1CCCC1.O=C(O)C(F)(F)F | -45.89% |
| COCCCNC(=O)Nc1cccc2ncccc12 | 3.143% |
| COc1cccc2c1OCC(Cc1cc(C(=O)N3CCCC3)ccn1)C2 (stereo not drawn) | 103.2% |
| Cc1cc(NC(=O)NCCc2ccsc2)n(C)n1 | 2.6% |
| Cn1cnc2c1C(COCc1ccccc1)N(Cc1ccncc1)CC2.O=C(O)C(F)(F)F.O=C(O)C(F)(F)F.O=C(O)C(F)(F)F (stereo not drawn) | -5.71% |
| CCN1CCOCC12CCN(c1cnccn1)CC2.O=C(O)C(F)(F)F | 94.98% |
| CCn1cnc(NC(=O)N2CCC(c3ccc(Cl)cc3)C2)n1 (stereo not drawn) | -2.672% |
